25 sequences from the supplement of paper PMC12645437, “Orthogonal IMiD-Degron Pairs Induce Selective Protein Degradation in Cells” (ACS Chemical Biology, 2025) can be followed below.

This experiment deals with T1, CRBN, Q96SW2.
T1 chain: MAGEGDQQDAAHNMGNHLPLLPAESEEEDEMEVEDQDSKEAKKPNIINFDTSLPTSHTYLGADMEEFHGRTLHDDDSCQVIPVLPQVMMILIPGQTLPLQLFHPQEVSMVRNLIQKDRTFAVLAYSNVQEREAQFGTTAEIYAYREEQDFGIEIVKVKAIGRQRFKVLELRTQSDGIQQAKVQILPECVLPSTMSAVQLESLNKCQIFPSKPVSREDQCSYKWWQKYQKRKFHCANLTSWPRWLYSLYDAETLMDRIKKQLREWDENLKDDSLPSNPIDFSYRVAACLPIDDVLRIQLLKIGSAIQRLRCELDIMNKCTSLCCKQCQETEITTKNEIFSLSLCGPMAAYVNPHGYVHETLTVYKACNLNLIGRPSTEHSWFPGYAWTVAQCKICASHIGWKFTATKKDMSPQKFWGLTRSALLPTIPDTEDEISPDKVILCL
The experiment in a line: log2 fold change of degron read counts, EGFP-low vs EGFP+ sorted cells (limma voom), compound-induced degradation; higher = more compound-induced degradation of the degron-EGFP fusion; degrons are variants of IKZF1/3 zinc finger 2; compound dose not given here. To be noted: Jurkat, 18 h.

[1] abbreviates: compound: compound 19 (5-tert-butyl-thalidomide).
Where [2] appears, read: compound: compound 22 (5-morpholino-thalidomide).
Where [3] appears, read: compound: compound 33 (diphenyl IMiD analogue).

Whole data set: some 8,300 sequences, median “log2 fold change of degron read counts, EGFP-low vs EGFP+ sorted cells (limma voom), compound-induced degradation” near -1.1, cut for the highest 2% near 3.2. For the sample, the highest values were picked, then their nearest neighbours and some sequences at random.
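Also: pooled lentiviral library of zinc finger degron-EGFP fusions in mCherry-positive Jurkat cells, FACS-sorted after compound exposure, with degron abundance counted by next-generation sequencing.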

For the sequence LDCNQCGFQCTQKGNLLRHIKL [46L_47D_49N_50Q_52G_53F_54Q_55C_67L_, Q9UKT9], the “log2 fold change of degron read counts” value is, setting by setting: under setting [1], -2.46; under setting [2], -2.61; under setting [3], -2.96; (compound: thalidomide) -1.93.

In the case of FICPVCGATFTQKGNLLRHIKL [46F_47I_49P_50V_52G_53A_54T_55F_67L_, Q9UKT9], the “log2 fold change of degron read counts” value is -1.38 under setting [1], 1.38 under setting [2], 1.48 under setting [3] and 1.83 (compound: thalidomide).

With FKCEICGHHFTQKGNLLRHIKL [46F_47K_49E_50I_52G_53H_54H_55F_67L_, Q9UKT9], the “log2 fold change of degron read counts” value reads like this: under setting [1], -3.82; under setting [2], -3.97; under setting [3], -3.56; (compound: thalidomide) -3.72.

As to FNCNQCGRPFTQKGNLLRHIKL [46F_47N_49N_50Q_52G_53R_54P_55F_67L_, Q9UKT9], the “log2 fold change of degron read counts” value under setting [1] is -1.93, the “log2 fold change of degron read counts” value under setting [2] is -2, the “log2 fold change of degron read counts” value under setting [3] is -2.66 and the “log2 fold change of degron read counts” value (compound: thalidomide) was -2.05.

With FVCPQCGAMFTQKGNLLRHIKL [46F_47V_49P_50Q_52G_53A_54M_55F_67L_, Q9UKT9], the “log2 fold change of degron read counts” value is -2.14 under setting [1], -0.591 under setting [2], 0.3 under setting [3] and -0.862 (compound: thalidomide).

As to FECPQCGAFFTQKGNLLRHIKL [46F_47E_49P_50Q_52G_53A_54F_55F_67L_, Q9UKT9], the “log2 fold change of degron read counts” value under setting [1] was -2.8, the “log2 fold change of degron read counts” value under setting [2] is -3.69, the “log2 fold change of degron read counts” value under setting [3] is -1.82 and the “log2 fold change of degron read counts” value (compound: thalidomide) is -1.91.

With FECDQCGAAFTQKGNLLRHIKL [46F_47E_49D_50Q_52G_53A_54A_55F_67L_, Q9UKT9], the “log2 fold change of degron read counts” value was -1.3 under setting [1], -3.38 under setting [2], -1.76 under setting [3] and -1.6 (compound: thalidomide).

FTCEQCGACFTQKGNLLRHIKL [46F_47T_49E_50Q_52G_53A_54C_55F_67L_, Q9UKT9]: the “log2 fold change of degron read counts” value was -1.75 under setting [1], -1.02 under setting [2], 0.816 under setting [3] and 0.182 (compound: thalidomide).

As for FWCPQCGAVFTQKGNLLRHIKL [46F_47W_49P_50Q_52G_53A_54V_55F_67L_, Q9UKT9], the “log2 fold change of degron read counts” value is, setting by setting: under setting [1], -0.18; under setting [2], 1.02; under setting [3], 0.693; (compound: thalidomide) -0.596.

Consider FICEICGAMFTQKGNLLRHIKL [46F_47I_49E_50I_52G_53A_54M_55F_67L_, Q9UKT9], for which the “log2 fold change of degron read counts” value is -0.357 under setting [1], 1.35 under setting [2], 2.3 under setting [3] and 2.13 (compound: thalidomide).

As for FYCEICGAMFTQKGNLLRHIKL [46F_47Y_49E_50I_52G_53A_54M_55F_67L_, Q9UKT9], the “log2 fold change of degron read counts” value reads like this: under setting [1], 3.62; under setting [2], 3.42; under setting [3], 2.55; (compound: thalidomide) 0.91.

As to FTCEICGAMFTQKGNLLRHIKL [46F_47T_49E_50I_52G_53A_54M_55F_67L_, Q9UKT9], the “log2 fold change of degron read counts” value is 0.136 under setting [1], 0.966 under setting [2], 1.62 under setting [3] and 1.82 (compound: thalidomide).

FACPQCGAAFTQKGNLLRHIKL [46F_47A_49P_50Q_52G_53A_54A_55F_67L_, Q9UKT9]: the “log2 fold change of degron read counts” value under setting [1] is 1.65, the “log2 fold change of degron read counts” value under setting [2] is -0.791, the “log2 fold change of degron read counts” value under setting [3] was 0.0272 and the “log2 fold change of degron read counts” value (compound: thalidomide) was -1.04.

Regarding FFCEVCGAGFTQKGNLLRHIKL [46F_47F_49E_50V_52G_53A_54G_55F_67L_, Q9UKT9], the “log2 fold change of degron read counts” value is, setting by setting: under setting [1], 3.65; under setting [2], 2.72; under setting [3], 1.51; (compound: thalidomide) 0.512.

For FCCEVCGAGFTQKGNLLRHIKL [46F_47C_49E_50V_52G_53A_54G_55F_67L_, Q9UKT9], the “log2 fold change of degron read counts” value is, setting by setting: under setting [1], 3.35; under setting [2], 1.74; under setting [3], 1.47; (compound: thalidomide) 1.17.

As for FACEVCGAGFTQKGNLLRHIKL [46F_47A_49E_50V_52G_53A_54G_55F_67L_, Q9UKT9], the “log2 fold change of degron read counts” value under setting [1] amounted to 3.4, the “log2 fold change of degron read counts” value under setting [2] was found to be 1.13, the “log2 fold change of degron read counts” value under setting [3] is -0.271 and the “log2 fold change of degron read counts” value (compound: thalidomide) was 0.383.

For the sequence FICEVCGAGFTQKGNLLRHIKL [46F_47I_49E_50V_52G_53A_54G_55F_67L_, Q9UKT9], the “log2 fold change of degron read counts” value is -0.137 under setting [1], 2.66 under setting [2], 2.12 under setting [3] and 2.56 (compound: thalidomide).

For FDCEVCGAGFTQKGNLLRHIKL [46F_47D_49E_50V_52G_53A_54G_55F_67L_, Q9UKT9], the “log2 fold change of degron read counts” value reads like this: under setting [1], 1.18; under setting [2], -1.45; under setting [3], -1.35; (compound: thalidomide) -0.721.

As to FHCEVCGAGFTQKGNLLRHIKL [46F_47H_49E_50V_52G_53A_54G_55F_67L_, Q9UKT9], the “log2 fold change of degron read counts” value under setting [1] is 3.18, the “log2 fold change of degron read counts” value under setting [2] was 1.07, the “log2 fold change of degron read counts” value under setting [3] is 2.01 and the “log2 fold change of degron read counts” value (compound: thalidomide) was -0.276.

With FYCEVCGAGFTQKGNLLRHIKL [46F_47Y_49E_50V_52G_53A_54G_55F_67L_, Q9UKT9], the “log2 fold change of degron read counts” value is, setting by setting: under setting [1], 3.31; under setting [2], 3.22; under setting [3], 2.6; (compound: thalidomide) 0.445.

On to FECEVCGAGFTQKGNLLRHIKL [46F_47E_49E_50V_52G_53A_54G_55F_67L_, Q9UKT9], for which the “log2 fold change of degron read counts” value runs as follows: under setting [1], 1.72; under setting [2], -1.52; under setting [3], 0.852; (compound: thalidomide) 1.21.

With FRCEVCGAGFTQKGNLLRHIKL [46F_47R_49E_50V_52G_53A_54G_55F_67L_, Q9UKT9], the “log2 fold change of degron read counts” value turned out to be 2.66 under setting [1], 2.02 under setting [2], 2.33 under setting [3] and 1.57 (compound: thalidomide).

On to FLCEVCGAGFTQKGNLLRHIKL [46F_47L_49E_50V_52G_53A_54G_55F_67L_, Q9UKT9], for which the “log2 fold change of degron read counts” value was 2.28 under setting [1], -0.0355 under setting [2], 1.42 under setting [3] and 1.08 (compound: thalidomide).

Take FQCEVCGAGFTQKGNLLRHIKL [46F_47Q_49E_50V_52G_53A_54G_55F_67L_, Q9UKT9]: the “log2 fold change of degron read counts” value runs as follows: under setting [1], 2.45; under setting [2], 1.65; under setting [3], 1.38; (compound: thalidomide) 3.21.

For the sequence FGCEVCGAGFTQKGNLLRHIKL [46F_47G_49E_50V_52G_53A_54G_55F_67L_, Q9UKT9], the “log2 fold change of degron read counts” value is, setting by setting: under setting [1], 1.93; under setting [2], -0.105; under setting [3], 0.538; (compound: thalidomide) -0.636.
